Results taken from the supplement of paper PMC3334620.
Over roughly 33,000 sequences, “E-score (-0.5 to 0.5)” has its median near -0.035; the highest 2% begin near 0.34. The full list was thinned out, with the highest values kept by preference.

Target: T1, Mot3 (UniProt P54785)
T1 sequence: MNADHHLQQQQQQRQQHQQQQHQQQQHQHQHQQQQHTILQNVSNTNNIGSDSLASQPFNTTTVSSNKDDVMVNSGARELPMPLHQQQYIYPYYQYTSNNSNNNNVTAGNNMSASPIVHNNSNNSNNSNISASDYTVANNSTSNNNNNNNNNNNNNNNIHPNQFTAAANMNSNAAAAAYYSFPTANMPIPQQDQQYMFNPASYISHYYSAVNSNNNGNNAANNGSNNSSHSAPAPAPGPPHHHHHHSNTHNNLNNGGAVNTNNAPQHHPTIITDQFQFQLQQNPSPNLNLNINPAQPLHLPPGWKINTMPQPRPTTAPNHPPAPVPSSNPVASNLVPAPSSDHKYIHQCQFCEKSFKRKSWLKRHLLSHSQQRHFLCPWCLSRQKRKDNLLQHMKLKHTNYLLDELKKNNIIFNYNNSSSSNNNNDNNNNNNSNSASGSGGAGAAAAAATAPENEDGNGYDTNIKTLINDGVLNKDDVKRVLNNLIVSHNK
Test: PBM E-score (8-mer binding enrichment) (E-score (-0.5 to 0.5)); higher = stronger / more preferred TF binding
Conditions: protein concentration: 200 nM; construct: GST-full length
Outline: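 E-scores (a modified Wilcoxon-Mann-Whitney statistic) were assigned by the Universal PBM Analysis Suite to every ungapped eight-base word pooled with its reverse complement. The input came from universal all-10-mer Agilent arrays made double-stranded by primer extension and probed with GST-tagged yeast transcription factors at about 100-200 nM. Fluorescent anti-GST detected bound protein, and masliner normalised the scans.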

Sequence	PBM E-score
ACCGGTTC	-0.148
CTTTTACC	0.141
TCAGGTAA	0.324
CCAAAGGC	0.145
AAGGCAAG	0.485
GTGAGGAA	-0.106
AGCGTGCC	0.343
AACACACA	0.34
AACATAGA	0.2
TATACGAA	0.0446
ATTGCCCA	0.0652
CCTGTGAA	0.254
AGAACTAT	-0.0425
AATGCCTG	0.352
AGCACCGG	-0.32
ACCCATAA	-0.196
CATACACA	0.219
GTAGGAAC	0.457
TTCGGCAA	0.0952
CTGCTGAC	0.0167
AGTTCCGA	-0.142
GAACATGC	0.202
ACATGTTG	0.368
ACTGTGCC	0.265
GAGATTGA	-0.0729

Sequence	PBM E-score
ATTGGCCG	-0.176
TAGGGGGA	-0.264
GGTACATA	0.238
AGTTTTCG	0.0727
CCAAGGCA	0.458
TATAGGCA	0.482
CAGCACTA	-0.113
TAGAGAAA	-0.0644
GTAAGTAA	0.169
ACGTTAAC	0.25
AGCCTTAA	0.158
CTGCAACA	0.0762
CATAGTGC	0.117
CGCCACTA	-0.196
GAGACTCA	-0.251
AGTGATAG	0.0766
CTTGCATC	-0.16
CAGGCATG	0.358
CTTCACGC	0.151
GTAAGGGA	0.145
CGTGTTAA	0.418
AATTTACA	0.382
AGCGCTTG	-0.185
GTAGGAGA	-0.184
ACATGTTC	0.295

Sequence	PBM E-score
CGCAGGTA	0.35
AGTTCTCG	-0.137
CGCGTAAG	0.299
CATAGAAC	-0.0217
ATAGGCTA	0.0381
ACGTAATG	0.348
GACACGCA	0.246
CGGGCCAC	-0.257
AGGCAATG	0.476
ATACATGC	0.361
GGGGTAGA	-0.0141
CTCGAGAG	-0.177
AAATGTTA	0.288
GAGGCTAA	-0.134
CAGGTTCG	-0.00261
GGCAGGAC	-0.14
ATTGGCAC	-0.068
GGTACACA	0.271
CTTCCTTA	0.146
CAGGTCGA	0.148
CAAGGTAC	0.376
GAAGATAC	-0.078
CGTAGGTA	0.285
AGGAACCT	0.458
ACAGGAGG	-0.0434

Sequence	PBM E-score
GGTCTAAA	-0.127
TGGTGTAA	0.186
GTATGTTA	0.354
AGTATCCA	-0.198
GCCGTGGA	-0.169
GGAAGGCA	0.482
CTCACACA	-0.0904
AGCCTCCA	-0.369
GACAGAAA	0.0469
CGCTGTGC	-0.0145
GGTTCCAA	-0.208
CCGTAATA	0.121
CCGCCTTC	-0.226
ACCGAATC	-0.00094
CGACCCTA	-0.148
CCCCCGCA	-0.214
CTTGGATA	-0.039
AATCTACA	0.349
TACTGAGA	-0.0385
CCGGCGAC	-0.266
AGAGGAAC	0.0727
CGTCGTAA	0.0759
GGTTCCTA	0.454
GAACATAA	0.0111
AAAGGCTG	0.0993

Sequence	PBM E-score
AAATGCCA	-0.105
CTTTGGCC	0.0624
GTTAGCCA	-0.136
ATGTTTAA	0.285
CTGTGTAC	0.294
CCGCAAGG	-0.128
CTCATGGA	0.261
AGGTAATC	0.344
AAGGTAGC	0.149
AACATGAA	0.305
AAGACGGC	-0.265
GCTACAGC	-0.167
CGAAGGTC	-0.313
ATTACGTC	0.269
AAGGGAAA	0.0842
ACTGTAAA	0.191
GCTACTCA	-0.175
CGTGTTGA	0.395
GCAGGTCC	-0.168
CGATCAAC	0.0859
CGGCATCC	-0.0227
ACCAGCCA	-0.131
GAGGTACC	-0.0594
TACATGCA	0.361
ACTCCAGG	0.0384

Sequence	PBM E-score
CGTGTAAA	0.438
ACAGTTCT	-0.132
ACGCGTAA	0.317
CGTACCAC	-0.0328
GAACCTCA	-0.0997
ACTCGCCC	-0.179
AGCAGGCG	0.148
TAAAGGCA	0.481
GTACAGGA	0.343
AGGAACCG	0.442
CCTATTAA	0.273
CGGAATAG	-0.201
CGCCTCCA	-0.0882
CTACGCGA	0.232
GGCACGCA	0.348
CGTGTTTA	0.346
CGCCTAAC	0.152
AGTGTAAG	0.00213
AGCGTGTG	0.147
AGGCAAGG	0.483
AGCACGGA	0.102
CAACAGTC	-0.167
AGTCCGAT	-0.158
AGATTACA	0.354
AACTAGAT	0.138

Sequence	PBM E-score
CTACCTTA	0.0561
ACACGCTC	0.305
AGAGCCTG	0.341
AGGCAACT	0.484
AGACAGAT	-0.0373
CTGCCTTA	0.059
GCTTATCC	-0.179
ATGGAAAG	0.0416
GTCTGCAA	-0.0815
CAACAGGC	0.377
ACGAACAT	0.109
AGGAGTAC	0.171
CGCCCCCG	-0.351
TAATTATA	0.206
GAGGGAAA	-0.199
CATGTAAG	0.398
CTGTAATC	0.111
ATCTACAC	0.375
GTAGGTGA	0.0361
CGAAACTA	-0.136
TAACTCCA	-0.179
CATGTACG	0.239
